Measurements reported in PubChem BioAssay (Tox21).
A structure can be active in one record and inactive in another. Active and inactive are the calls of the source. Entries that show only a call come without a potency. Calls follow the shape of the dose curve; as a rule, active = well fitted activation curve with a large enough effect in the repeat runs; inconclusive = weak or mixed curves; inactive = flat fitted curve, though single readings scatter.
Potency is read from the fitted curve at half-maximal effect.

Assay: Caspase-3/7 induction in CHO-K1 cells by small molecules, qHTS assay (AID 1346980); also: nearly all actives have a fitted effect of over 15% in size
Conditions: CHO-K1 caspase-3/7 induction, Caspase-Glo luminescence, 17 h; series mostly up to 92.4 µM; caspase-3/7 activation: at the top concentration
Text: National Center for Advancing Translational Sciences [NCATS]
NIH Chemical Genomics Center [NCGC]
U.S. Environmental Protection Agency [EPA]
National Institutes of Environmental Health Sciences [NIEHS]
National Toxicology Program [NTP]
Apoptosis is a process of programmed cell death and plays a central role in the development of multicellular organisms. It is a highly regulated process and induces cell death by activating caspases, which are the members of cysteine aspartic acid-specific protease (caspase) family. Caspases involved in apoptosis are classified by their mechanism of action as initiator caspases (caspase-2, -8, -9 and -10) and executioner caspases (caspase-3, -6, and -7). Inhibition of apoptosis results in number of cancers, autoimmune diseases, inflammatory diseases and viral infection. To identify small molecule compounds that induce apoptosis, a homogeneous, luminescent Caspase-Glo 3/7 assay was used. Wild type CHO-K1 cells were used to screen Tox21 libraries for identifying caspase-3/7 activity inducers.
CHO-K1 cells were dispensed at 1,500 per well in 5uL of culture medium into white solid bottom 1536-well plates (Corning Life Sciences, Corning, NY) using a Multidrop Combi (Thermo Scientific, Waltham, MA) dispenser. The assay plates were incubated at 37 C and 5% CO2 for 5hr, and then 23nL of compounds dissolved in DMSO and positive control were transferred using a Pintool station (Wako, San Diego, CA). The assay plates were incubated at 37C and 5% CO2 for 17hr. For caspase-3/7 activity read, 4uL of Caspase-Glo 3/7 reagent (Promega Corporation, Madison, WI) was added to each well of the assay plates using Flying Reagent Dispenser (FRD, Aurora Discovery, San Diego, CA) and incubated the assay plates at room temperature for 30min. The luminescence signal was quantified using a ViewLux plate reader (Perkin Elmer, Shelton, CT).
In the case of `O=C1C(N(CO)C(=O)NCO)N(CO)C(=O)N1CO` (stereo not given), the Potency was “inactive”.
With `Cc1ccccc1Cl` the Potency was “inactive”.
For `CC/C=C(\C(=O)N[C@@H]1C(=O)N2C(C(=O)OCOC(=O)C(C)(C)C)=C(COC(N)=O)CS[C@H]12)c1csc(N)n1`, the Potency was “inactive”.
For `Clc1cccc(Cl)c1NC1=NCCN1`, the Potency was “inactive”.
For `C=CC(C)(C)C`, the Potency was “inactive”.
With `Nc1cccc(N)n1` the Potency was “inactive”.
In the case of `CC(=O)Nc1ccc(CC(=O)O)cc1`, the Potency was “inactive”.
In the case of `CC1(C)[C@@H](O[C@H]2O[C@H](C(=O)O)[C@@H](O)[C@H](O)[C@H]2O[C@@H]2O[C@H](C(=O)O)[C@@H](O)[C@H](O)[C@H]2O)CC[C@]2(C)[C@H]3C(=O)C=C4[C@@H]5C[C@@](C)(C(=O)O)CC[C@]5(C)CC[C@@]4(C)[C@]3(C)CC[C@@H]12`, the Potency was “inactive”.
In the case of `OCC(CO)(CO)CO`, the Potency was “inactive”.
In the case of `OC[C@H]1O[C@@H](Oc2ccc(O)cc2)[C@H](O)[C@@H](O)[C@@H]1O`, the Potency was “inactive”.
In the case of `C=C(CC(=O)O)C(=O)O`, the Potency was “inactive”.
With `C=C(C)CC(C)(C)C` the Potency was “inactive”.
In the case of `O=[N+]([O-])c1cc(C(F)(F)F)ccc1Cl`, the Potency was “inactive”.
With `Cc1cc(C)c(O)c(C)c1` the Potency was “inactive”.
With `Cc1ccc(C)c(S(=O)(=O)O)c1` the Potency was “inactive”.
In the case of `O=C(c1ccccc1)c1ccc(O)c(O)c1O`, the Potency was “inactive”.
In the case of `Cc1ccncc1`, the Potency was “inactive”.
In the case of `COCN(COC)c1nc(N(COC)COC)nc(N(COC)COC)n1`, the Potency was “inactive”.
For `Cc1cc(C)cc(O)c1`, the “caspase-3/7 activation” value was -0.311% (inactive).
For `CO[Si](CCCNCCN)(OC)OC`, the Potency was 27.7 µM (active) and inactive.
With `O=Cc1ccc(CO)o1` the Potency was “inactive”.
For `Nc1cccc(C(F)(F)F)c1`, the Potency was “inactive”.
In the case of `O=c1n(CCCN2CCN(c3cccc(Cl)c3)CC2)nc2ccccn12`, the Potency was “inactive”.
For `C=C1C[C@]23C[C@@]1(O)CC[C@H]2[C@@]12C=C[C@H](O)[C@@](C)(C(=O)O1)[C@H]2[C@@H]3C(=O)O`, the Potency was “inactive”.
With `CCc1cccc(O)c1` the Potency was “inactive”.
With `CC(=O)OCc1ccc2c(c1)OCO2` the Potency was “inactive”.
In the case of `CC(C)(C)NC[C@H](O)COc1nsnc1N1CCOCC1`, the Potency was “inactive”.
With `N#CCC(=O)O` the Potency was “inactive”.
In the case of `CCCCCCCCCCCC(=O)N(C)CC(=O)O`, the Potency was “inactive”.
With `Cc1cccc(C)c1[N+](=O)[O-]` the Potency was “inactive”.
For `CC/C(C)=N/O`, the Potency was “inactive”.
In the case of `CC(=O)OC/C=C(\C)CCC=C(C)C`, the Potency was “inactive”.
With `CC[N+](CC)(CC(=O)Nc1c(C)cccc1C)Cc1ccccc1` the Potency was “inactive”.
In the case of `OCCOCCOCCOCCOCCO`, the Potency was “inactive”.
For `NC(N)=S`, the Potency was “inactive”.
For `CC(=O)OCCC(C)C`, the Potency was “inactive”.
In the case of `NC(=O)c1ncn([C@@H]2O[C@H](CO)[C@@H](O)[C@H]2O)n1`, the Potency was “inactive”.
For `CCCOC(=O)NCCCN(C)C`, the Potency was “inactive”.
In the case of `OC1CCCCC1`, the Potency was “inactive”.
In the case of `CC(=O)c1nccs1`, the Potency was “inactive”.
